The panel holds about 79,000 compounds, 15% with a hit somewhere; the sample as a whole holds those more often. The source made the active and inactive calls. Rule as the data show it: active = growth inhibition above about 70%; inactive = the rest.
Legend:
[1] = NCI Yeast Anticancer Drug Screen. Data for the rad50 strain (AID 155);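 also: 0% = growth of vehicle-only cultures of the same strain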; conditions: S. cerevisiae rad50 strain growth inhibition, hits give high values
Method in brief: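 A DNA repair-deficient yeast mutant serves as the test organism; compound-induced growth inhibition is calculated against vehicle-treated cells.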

[2] = NCI Yeast Anticancer Drug Screen. Data for the mec2-1 strain (AID 157); conditions: S. cerevisiae mec2-1 strain, hits give high values
Method in brief: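 Yeast mec2-1 mutant treated with compound. Readout: growth inhibition vs vehicle controls.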

[3] = NCI Yeast Anticancer Drug Screen. Data for the sgs1 mgt1 strain (AID 161);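 also: 0% = growth of cultures given vehicle only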; conditions: S. cerevisiae sgs1 mgt1 strain, hits give high values
Method in brief: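 Read-out: growth inhibition vs vehicle controls. Cells: mutant yeast strain deficient in DNA damage repair.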

[4] = NCI Yeast Anticancer Drug Screen. Data for the cln2 rad14 strain (AID 165);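 also: 0% = growth equal to vehicle treated cultures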; conditions: S. cerevisiae cln2 rad14 strain, hits give high values
Method in brief: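 cln2 rad14 yeast strain; compound exposure; growth inhibition read vs vehicle controls.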

[5] = NCI Yeast Anticancer Drug Screen. Data for the bub3 strain (AID 167); conditions: S. cerevisiae bub3 mutant strain, hits give high values
Method in brief: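 Inhibition values come from growth of compound-treated mutant yeast normalised to vehicle-treated controls.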

[6] = NCI Yeast Anticancer Drug Screen. Data for the mlh1 rad18 strain (AID 175); conditions: S. cerevisiae mlh1 rad18 strain growth inhibition, hits give high values
Method in brief: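 Yeast w/ defined DNA-repair lesions; compound exposure; growth vs vehicle controls → % inhibition.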

[7] = at 5.0 µM (retest, dose inferred, filed as 0.5)
[8] = at 50.0 µM (retest, dose inferred, filed as 5.0)

Measured: growth inhibition

Cc1nn(C(=O)c2ccccc2O)c2c1C(c1ccc(O)cc1O)SC(N)=N2 (stereo not given)
active: [5]; [8] 81% | [5]; at 50.0 µM 71.7%
inactive: [1]; [7] -31% | [1]; [8] 28% | [1]; at 50.0 µM 46% | [2]; [7] -1% | [2]; [8] 47% | [2]; at 50.0 µM 22.6% | [3]; [7] -3% | [3]; [8] 24% | [3]; at 50.0 µM 42.5% | [4]; [7] 16% | [4]; [8] 27% | [4]; at 50.0 µM 41% | [5]; [7] 15% | [6]; [7] -4% | [6]; [8] 54% | [6]; at 50.0 µM 48.2%

Cn1c(=S)c2[nH]c(SCc3ccncc3)nc2n(C)c1=O
active: [6]; at 50.0 µM 78.1%
inactive: [1]; [7] -2% | [1]; [8] 7% | [1]; at 50.0 µM 47.2% | [2]; [7] 0% | [2]; [8] -1% | [2]; at 50.0 µM 59% | [3]; [7] -2% | [3]; [8] 53% | [3]; at 50.0 µM 64% | [4]; [7] -3% | [4]; [8] -12% | [4]; at 50.0 µM 17.8% | [5]; [7] -9% | [5]; [8] 2% | [5]; at 50.0 µM 56.4% | [6]; [7] -19% | [6]; [8] -6%

C\C=C/C=C/C=C/C(=O)O
inactive: [1]; [7] 5% | [1]; [8] 13% | [1]; at 50.0 µM 66.5% | [2]; [7] 2% | [2]; [8] -4% | [2]; at 50.0 µM 60.1% | [3]; [7] 2% | [3]; [8] 7% | [3]; at 50.0 µM 42.3% | [4]; [7] -2% | [4]; [8] 3% | [4]; at 50.0 µM 40.6% | [5]; [7] 4% | [5]; [8] 0% | [6]; [7] 1% | [6]; [8] 8% | [6]; at 50.0 µM 45%
active: [5]; at 50.0 µM 95%

Oc1c(Br)cc(Br)c2cccnc12
active: [1]; [7] 93% | [1]; [8] 97% | [1]; at 50.0 µM 98.7% | [2]; [8] 97% | [2]; at 50.0 µM 98.9% | [3]; [7] 88% | [3]; [8] 97% | [3]; at 50.0 µM 98.5% | [4]; [7] 82% | [4]; [8] 97% | [4]; at 50.0 µM 97.3% | [5]; [8] 88% | [5]; at 50.0 µM 98.3% | [6]; [7] 96% | [6]; [8] 96% | [6]; at 50.0 µM 98.4%
inactive: [2]; [7] 35% | [5]; [7] 28%

COc1cccc2c1C(=O)c1c(O)c3c(c(O)c1C2=O)C[C@@](O)(/C(C)=N\NC(N)=O)C[C@@H]3OC1CC(N)C(O)C(C)O1 (stereo not given in full)
active: [1]; [8] 83% | [1]; at 50.0 µM 88.8%
inactive: [1]; [7] 30% | [2]; [7] 52% | [2]; [8] 34% | [2]; at 50.0 µM 43.8% | [3]; [7] 6% | [3]; [8] 30% | [3]; at 50.0 µM 36.9% | [4]; [7] 7% | [4]; [8] 30% | [4]; at 50.0 µM 1.5% | [5]; [7] 6% | [5]; [8] 45% | [5]; at 50.0 µM 35.6% | [6]; [7] 8% | [6]; [8] 7% | [6]; at 50.0 µM 57%

O=C(O)c1ccc(OCc2ccccc2)c(Cl)c1
inactive: [1]; [7] 16% | [1]; [8] 36% | [1]; at 50.0 µM 52.8% | [2]; [7] 22% | [2]; [8] 44% | [2]; at 50.0 µM 25.5% | [3]; [7] 11% | [3]; [8] 38% | [3]; at 50.0 µM 30.9% | [4]; [7] -8% | [4]; [8] 39% | [4]; at 50.0 µM 54.2% | [5]; [7] 3% | [5]; [8] 17% | [5]; at 50.0 µM 38.2% | [6]; [7] 12% | [6]; [8] 47% | [6]; at 50.0 µM 59.1%

CC12CCC(O)CC1=CCC1C2CCC2(C)c3nc(C#N)c(=N)n(O)c3CC12 (stereo not given)
active: [1]; [8] 96% | [1]; at 50.0 µM 98.5% | [2]; [8] 71% | [2]; at 50.0 µM 98.7% | [3]; [8] 93% | [3]; at 50.0 µM 99.2% | [4]; [8] 89% | [4]; at 50.0 µM 98.5% | [5]; [8] 81% | [5]; at 50.0 µM 98% | [6]; [8] 85% | [6]; at 50.0 µM 99.2%
inactive: [1]; [7] 12% | [2]; [7] 0% | [3]; [7] 6% | [4]; [7] 4% | [5]; [7] 1% | [6]; [7] 44%

O=C(Cc1nc2ccccc2s1)Nc1ccc2ccccc2c1
active: [1]; [8] 99% | [1]; at 50.0 µM 98% | [2]; [8] 99% | [2]; at 50.0 µM 98.5% | [3]; [8] 99% | [3]; at 50.0 µM 97.8% | [4]; [8] 99% | [4]; at 50.0 µM 95.3% | [5]; [8] 99% | [5]; at 50.0 µM 97.8% | [6]; [8] 99% | [6]; at 50.0 µM 97.8%
inactive: [1]; [7] -8% | [2]; [7] 18% | [3]; [7] 31% | [4]; [7] -1% | [5]; [7] 12% | [6]; [7] 13%

CN(c1ccc(Cl)cc1)S(=O)(=O)c1cccc([N+](=O)[O-])c1
inactive: [1]; [7] -6% | [1]; [8] 52% | [1]; at 50.0 µM 42.7% | [2]; [7] -13% | [2]; at 50.0 µM 42.8% | [3]; [7] -6% | [3]; [8] 62% | [4]; [7] 27% | [4]; [8] 48% | [4]; at 50.0 µM 48.4% | [5]; [7] -28% | [6]; [7] -11% | [6]; [8] 51% | [6]; at 50.0 µM 58.9%
active: [2]; [8] 71% | [3]; at 50.0 µM 70.8% | [5]; [8] 90% | [5]; at 50.0 µM 78%

COc1ccc(-c2cc(C(=O)O)c3cccc(C(F)(F)F)c3n2)cc1
inactive: [1]; [7] 15% | [1]; at 50.0 µM 67.9% | [2]; [7] 4% | [2]; at 50.0 µM 57.6% | [3]; [7] 0% | [4]; [7] 22% | [4]; at 50.0 µM 64.5% | [5]; [7] 12% | [5]; at 50.0 µM 59% | [6]; [7] 17%
active: [1]; [8] 85% | [2]; [8] 83% | [3]; [8] 92% | [3]; at 50.0 µM 72.9% | [4]; [8] 80% | [5]; [8] 78% | [6]; [8] 96% | [6]; at 50.0 µM 89.7%
